# Assay results: the supplement of paper PMC10498489
# In all, about 2,300 compounds went through this assay and about 330 (14%) showed activity. These entries were drawn from the full list. Unmarked numbers belong to inactive results.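 The calls were made as follows: active = median modified Z-score above 1.96; inactive = 1.96 or below.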
# Tested on: HepG2 Srxn1-GFP reporter cells (+30 nM CDDO-Me)
# Assay: Srxn1-GFP intensity median modified Z-score relative to plate median; higher = stronger NRF2 / oxidative stress reporter activation, active = hit call of the paper
# Conditions: 10 µM; exposure time: 24h
# How it was run: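 HepG2 Srxn1-GFP BAC reporter cells were seeded at 20,000 per well in 96-well plates and co-exposed for 24 h to compound at 10 μM and an NRF2 activator at 30 nM, with DMSO at ≤0.1%, in three replicate plates. Cells were fixed with formaldehyde, stained with Hoechst and imaged by confocal microscopy, and cytoplasmic GFP was measured per cell, with images holding under 100 cells discarded. The reported value is the median over replicates of each plate's modified Z-score of GFP intensity. For this score, scaling used 1.4826 × median absolute deviation.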
row,Compound,Srxn1-GFP intensity median modified Z-score
1,CC(=O)OC=C1CSC2C(NC(=O)Cc3cccs3)C(=O)N2C1C(=O)O (stereo not drawn) [euspeclibcmpd2267],0.967
2,COc1cc(O)c2c(=O)c(OC)c(-c3ccc(OC)c(OC)c3)oc2c1 [euspeclibcmpd1656],-0.275
3,CCCc1nc(=N)c(C[n+]2ccccc2C)c[nH]1 [euspeclibcmpd493],-0.6
4,Cn1cc(O)[nH]c1=N [euspeclibcmpd1004],-0.153
5,COc1cc(O)c(C(=O)C=Cc2ccc(OC)c(O)c2)c(OC)c1 [euspeclibcmpd1967],23.8 (active)
6,NC(=O)NC(CC(=O)O)C(=O)O (stereo not drawn),1.02
7,O=C(O)c1ccccc1C(=O)Nc1ccc(S(=O)(=O)N=c2[nH]ccs2)cc1 [euspeclibcmpd427],0.584
8,O=C1OC2(c3ccc(O)cc3Oc3cc(O)ccc32)c2ccccc21 [euspeclibcmpd769],2.16 (active)
9,CC(C)=c1nc(N(C)S(C)(=O)=O)nc(-c2ccc(F)cc2)c1=CC[C@@H](O)C[C@@H](O)CC(=O)O [euspeclibcmpd2132],0.158
10,c1coc(CN=c2[nH]cnc3[nH]cnc23)c1 [euspeclibcmpd1534],0.144
11,N#C[C@@H]1C[C@@H]2C[C@@H]2N1C(=O)C(N)C12CC3CC(CC(O)(C3)C1)C2 (stereo partly drawn) [euspeclibcmpd1283],-0.27
12,CC(=O)OCC(COC(C)=O)OC(C)=O [euspeclibcmpd301],0.397
13,O=c1c(O)cc(C2Oc3cc(O)cc(O)c3C[C@H]2O)cc2c(C3Oc4cc(O)cc(O)c4C[C@@H]3O)cc(O)c(O)c12 (stereo partly drawn) [euspeclibcmpd1420],-0.548
14,O=C(O)C=C(CC(=O)O)C(=O)O [euspeclibcmpd1609],-0.206
15,CC(C)NCC(O)COc1ccc(CC(N)=O)cc1 (stereo not drawn) [euspeclibcmpd387],-0.166
16,CC(=O)NC1C(O)OC(CO)C(O)C1O (stereo not drawn) [euspeclibcmpd1995],-0.204
17,NC(=O)NC(CCC(=O)O)C(=O)O (stereo not drawn) [euspeclibcmpd1209],0.184
18,CC(C)C(C)/C=C/C(C)C1CCC2C3=CC=C4CC(O)CCC4(C)C3CCC21C (stereo not drawn) [euspeclibcmpd1597],5.02 (active)
19,O=C(CCc1ccc(O)cc1)c1c(O)cc(O)cc1O [euspeclibcmpd1518],16.3 (active)
20,CC=C(C1=CC(=O)C(OC)=CC1=O)c1ccc(OC)cc1 [euspeclibcmpd1441],5.77 (active)
21,C=CCOC(Cn1ccnc1)c1ccc(Cl)cc1Cl (stereo not drawn) [euspeclibcmpd2390],6.42 (active)

row,Compound,Srxn1-GFP intensity median modified Z-score
1,CO[C@H]1C[C@H](O[C@@H]2C(C)C(=O)O[C@H](C)[C@H](C)[C@H](OC(C)=O)C(C)C(=O)[C@@]3(CO3)C[C@H](C)[C@H](OC3O[C@H](C)C[C@H](N(C)C)[C@H]3OC(C)=O)[C@H]2C)O[C@@H](C)[C@@H]1OC(C)=O (stereo partly drawn) [euspeclibcmpd623],-0.159
2,Cc1csc(/C(C#N)=C\C=C\c2ccccc2[N+](=O)[O-])n1,35.4 (active)
3,CC(C(=O)O)c1ccc2c(c1)[nH]c1ccc(Cl)cc12 (stereo not drawn) [euspeclibcmpd425],0.027
4,CC(C)(C)CC(C)(C)c1ccc(OCCOCC[N+](C)(C)Cc2ccccc2)cc1 [euspeclibcmpd33],9.81 (active)
5,CC(=O)O[C@H]1CC[C@@]2(C)C(C[C@@H](OC(C)=O)[C@]3(C)C2CC[C@@]2(C)[C@H](c4ccoc4)OC(=O)C4O[C@]423)C1(C)C (stereo partly drawn) [euspeclibcmpd2319],5.12 (active)
6,O=C1OCCc2oc(O)cc21 [euspeclibcmpd1348],33 (active)
7,Cc1cc(C)[nH]c(=NS(=O)(=O)c2ccc(N)cc2)n1 [euspeclibcmpd276],-0.664
8,N=c1[nH]ccs1 [euspeclibcmpd1106],0.0281
9,CCCC(=O)N=c1[nH]cnc2c1ncn2C1O[C@@H]2COP(=O)(O)O[C@H]2[C@H]1OC(=O)CCC (stereo partly drawn) [euspeclibcmpd1111],0.97
10,O=C(Nc1ccc(Br)cc1Cl)c1cc(Cl)ccc1O,0.489
11,CC(=O)OC1=C2C(C)C(O)CC(O)(C(OC(=O)c3ccccc3)C3C4(OC(C)=O)COC4CC(O)C3(C)C1=O)C2(C)C (stereo not drawn) [euspeclibcmpd1937],0.285
12,CC(=O)OCC(=O)C1CCC2C3CC=C4CC(=O)CC[C@]4(C)C3CC[C@]12C (stereo partly drawn) [euspeclibcmpd6],-0.444
13,CS(=O)(=O)c1ccc(-c2coc(O)c2-c2ccccc2)cc1 [euspeclibcmpd2038],-0.358
14,NNCCc1ccccc1 [euspeclibcmpd231],0.202
15,N=c1[nH]nc(-c2cccc(Cl)c2Cl)c(=N)[nH]1 [euspeclibcmpd829],-0.0242
16,N=C(N)N=c1[nH]c(CSCCC(=N)NS(N)(=O)=O)cs1 [euspeclibcmpd364],0.317
17,CCOC(=O)c1c(NC(=O)COC(=O)C(C)NC(N)=O)sc(C(C)=O)c1C (stereo not drawn),1.26
18,CC1(C)C2CC[C@@]3(C)C4=C(CC(=O)C3[C@@]2(C)CC[C@@H]1O[C@@H]1OC(C(=O)O)[C@@H](O[C@@H]2OC(C(=O)O)[C@@H](O)[C@H](O)[C@H]2O)[C@H](O)[C@H]1O)C1C[C@@](C)(C(=O)O)CC[C@]1(C)CC4 (stereo partly drawn) [euspeclibcmpd1807],-0.547
19,COC(=O)c1c(OC)cc2c(c1C)Oc1c(Cl)c(O)c(Cl)c(C)c1C(=O)O2 [euspeclibcmpd1672],0.324
20,CCC(C)C1NC(=O)C(CCN)NC(=O)C(NC(=O)C(CCN)NC(=O)C(NC(=O)C(CCN)NC(=O)CCCCC(C)C)C(C)O)CCNC(=O)C(C(C)O)NC(=O)C(CCN)NC(=O)C(CCN)NC(=O)C(C(C)CC)NC1=O (stereo not drawn) [euspeclibcmpd887],0.477
21,O=C(O)/C=C/C=C/c1ccccc1 [euspeclibcmpd1620],-0.147

row,Compound,Srxn1-GFP intensity median modified Z-score
1,CCOC(=O)C(CCc1ccccc1)NC1CCc2ccccc2N(CC(=O)O)C1=O (stereo not drawn) [euspeclibcmpd912],3.02 (active)
2,CC12CCC3c4ccc(O)cc4CCC3C1C[C@H](O)[C@@H]2O (stereo partly drawn) [euspeclibcmpd2315],-0.0343
3,CN1CCN(CCCN2c3ccccc3Sc3ccc(Cl)cc32)CC1 [euspeclibcmpd249],3.78 (active)
4,CCN(CC)CCOC(=O)C(c1ccccc1)C1CCCCC1 (stereo not drawn) [euspeclibcmpd1055],0.0961
5,Cc1cc2nc3c(=O)[nH]c(=O)nc-3n(C[C@@H](O)[C@@H](O)[C@@H](O)COP(=O)(O)O)c2cc1C [euspeclibcmpd2323],-0.0697
6,Cc1cc(C(C)(C)C)c(O)c(C)c1CC1=NCCN1 [euspeclibcmpd222],0.261
7,CCN(CC)CCOC(=O)C1(C2CCCCC2)CCCCC1 [euspeclibcmpd90],2.86 (active)
8,COc1cc(C=CC(=O)CC(=O)C=Cc2ccc(O)c(OC)c2)ccc1O [euspeclibcmpd1307],23.5 (active)
9,O=C(O)CCC(=O)Nc1ccc(S(=O)(=O)N=c2[nH]ccs2)cc1 [euspeclibcmpd428],0.358
10,O=C(O)/C=C/C(=O)O [euspeclibcmpd2444],-0.338
11,CN(C)C(N)=NC(=N)N [euspeclibcmpd874],-0.199
12,CC(C)CC(NC(=O)C(C)N)C(=O)O (stereo not drawn) [euspeclibcmpd2380],-0.0851
13,CCS(=O)(=O)CCn1c([N+](=O)[O-])cnc1C [euspeclibcmpd439],0.00367
14,NC[C@@H]1O[C@H](O[C@@H]2[C@@H](CO)OC(O[C@@H]3[C@@H](O)[C@H](N)C[C@H](N)[C@H]3O[C@H]3O[C@H](CO)[C@@H](O)[C@H](O)[C@H]3N)[C@@H]2O)[C@H](N)[C@@H](O)[C@@H]1O (stereo partly drawn) [euspeclibcmpd563],-0.129
15,C=C[C@@](C)(O)CCC1C(=C)C[C@H](O)C2C(C)(C)CCCC12C (stereo partly drawn) [euspeclibcmpd2065],0.497
16,CCCCCCCC/C=C/CCCCCCCCOP(=O)(O)OCC[N+](C)(C)C [euspeclibcmpd1773],1.28
17,NCCc1cc[nH]n1 [euspeclibcmpd614],1.24
18,CCc1cc(Cl)c(OC)c(C(=O)NCC2CCCN2CC)c1O (stereo not drawn) [euspeclibcmpd333],0.457
19,CC(=O)OCC(=O)[C@@]1(O)CCC2C3CC=C4CC(=O)CC[C@]4(C)C3C(=O)C[C@@]21C (stereo partly drawn) [euspeclibcmpd74],-0.793
20,CC(=O)O[C@@]12CO[C@@H]1C[C@H](O)[C@@]1(C)C(=O)C(=O)C3C(C)[C@@H](OC(=O)[C@@H](O)[C@@H](NC(=O)OC(C)(C)C)c4ccccc4)C[C@@](O)([C@@H](OC(=O)c4ccccc4)C12)C3(C)C (stereo partly drawn) [euspeclibcmpd1130],1.49
21,COc1ccc2c(C)cc(=O)oc2c1 [euspeclibcmpd1528],-0.287
